Reference: PubChem BioAssay AID493056 (National Center for Advancing Translational Sciences (NCATS), 2011)
Among all 360,000 compounds or so, about 2,400 (0.67%) were called active. The sample as a whole holds a higher share of actives than the screen did. Values without a mark were called inactive. No stated cut-off is given here; in the data, active means enhancement above about 30%; inactive means the rest.

molecular target: Thyrotropin-releasing hormone receptor (Homo sapiens) (UniProt P34981); test: qHTS for Small Molecule Agonists and Allosteric Enhancers of Human TRH Receptor: Primary Screen for Enhancers; details: TRHR cells, fluo-8 calcium fluorescence, EC20 TRH enhancement; at 2 µM; hits give high values; further: 0% is about no effect
Sequence (P34981 whole entry, looked up): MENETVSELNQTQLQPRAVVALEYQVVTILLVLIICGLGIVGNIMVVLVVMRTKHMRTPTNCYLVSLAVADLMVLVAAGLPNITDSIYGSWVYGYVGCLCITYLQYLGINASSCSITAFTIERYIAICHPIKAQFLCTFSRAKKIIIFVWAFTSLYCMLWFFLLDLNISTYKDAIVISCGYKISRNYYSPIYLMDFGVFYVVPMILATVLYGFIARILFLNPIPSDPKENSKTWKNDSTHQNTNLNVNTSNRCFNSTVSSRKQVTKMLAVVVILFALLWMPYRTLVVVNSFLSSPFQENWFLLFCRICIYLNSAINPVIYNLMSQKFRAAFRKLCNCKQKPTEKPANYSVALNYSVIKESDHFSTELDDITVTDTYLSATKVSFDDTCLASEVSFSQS
Outline: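 TRHR-expressing cells loaded with fluo-8 calcium dye were read kinetically (ex 480/em 530) during compound addition, then stimulated with an EC20 of TRH (10 nM final). Enhancement of the Gq-mediated intracellular calcium response was scored.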

SMILES	enhancement
COc1ccc(-c2noc(CCC(=O)N(C)c3ccccc3C)n2)cc1	6.52%
Cc1nc2cccnc2nc1C	1.62%
O=c1[nH]oc(O)c1-c1ncc(C(F)(F)F)cc1Cl	0.0064%
COc1ccc(OCc2n[nH]c(=S)n2N)cc1	41.1% (active)
C=CCOc1cccc(C2NC(=O)c3ccccc3O2)c1 (stereo unspecified)	-1.8%
C/C(=N\NC(=O)Cc1ccccc1[N+](=O)[O-])c1cccnc1	2.77%
CN1CCOc2cc(S(=O)(=O)N3CCN(S(=O)(=O)c4c(F)cccc4F)CC3)cnc21	-0.823%
Cc1ccc(Cn2c(CCCNC(=O)C3CCCCC3)nc3ccccc32)cc1	-17%
CCOc1ccc(CCNC(=O)c2ccc3c(c2)sc2nc(-c4ccc(F)cc4)cn23)cc1OCC	0.915%
O=C(CNC(=O)c1ccccc1)OC(C(=O)Nc1cc([N+](=O)[O-])ccc1F)c1ccccc1 (stereo unspecified)	-0.946%
CCc1ccc(/C=C2\SC(N3CCOCC3)=NC2=O)cc1	38.7% (active)
OCC1(CCc2ccccc2)CCN(Cc2ccc3nsnc3c2)CC1	-4.46%
CC(C(=O)N(C)CC(=O)Nc1ccccc1C(F)(F)F)N1C(=O)c2ccccc2C1=O (stereo unspecified)	35.3% (active)
Cc1ccc(C(=O)Nc2ccc(OCc3cc(=O)n4c(C)csc4n3)cc2)cc1	44.4% (active)
O=C(CSc1nccn1Cc1ccc(F)cc1)NCc1ccccc1	1.55%
O=S(=O)(c1ccccc1)c1nc(-c2ccccc2F)oc1NCc1cccnc1	0.0883%
O=C(CCl)NNc1nc(-c2ccccc2)c2cc(Cl)ccc2n1	32.4% (active)
Cc1ccc(S(=O)(=O)N(CC(=O)Nc2ccc(Cl)cc2Cl)c2ccccc2C)cc1	-0.851%
COc1ccc(CCNC(=O)C2CCCN(Cc3nc(-c4cccc(Cl)c4)oc3C)C2)cc1OC (stereo unspecified)	-8.38%

SMILES	enhancement
CCCNC(=O)CCc1c(C)nc2c(c(C)nn2-c2ccc(C)cc2)c1C	7.28%
COn1c(-c2ccc(Cl)cc2Cl)nc2ncccc21	31.3% (active)
COc1cc(NC(=O)c2noc3c2CSc2ccccc2-3)cc(OC)c1OC	4.94%
Cc1[nH]c2ccccc2c1C(=O)CN1CCCC(C)C1 (stereo unspecified)	-2.86%
Cc1cc(-c2ccc(C)c(S(=O)(=O)N3c4ccccc4CC3C)c2)on1 (stereo unspecified)	0.217%
CC12CCC(C(=O)N3CCN(c4ncccn4)CC3)(c3nc4ccccc4nc31)C2(C)C (stereo unspecified)	-2.73%
Cc1cc2c(s1)c1cnn(Cc3c(F)cccc3Cl)c(=O)c1n2C	10.5%
COC(=O)c1ccccc1NC(=O)c1ccc(C#N)cc1	6.65%
COc1ccc(C2(C)ON(c3ccccc3C(F)(F)F)C2=O)cc1 (stereo unspecified)	35% (active)
COc1ccc(CCNC(=O)CCCn2c(=O)c3ccccc3n(Cc3ccc(F)cc3Cl)c2=O)cc1OC	4.63%
COc1ccc(S(=O)(=O)c2cn(C)c3cc(N4CCCCC4)c(F)cc3c2=O)cc1	7.82%
CN1C(=O)c2cccc3c(N)ccc(c23)C1=O	50.3% (active)
COc1ccc(Cl)cc1NC(=O)CN(C)Cc1ccc(OC)c(OC)c1	56.6% (active)
CCOc1ccccc1CNC(=O)c1ccc(-n2c(C)cc3c2CCC(C)C3)cc1 (stereo unspecified)	-0.716%
CSCC(=O)N1CCCC(C(=O)c2cc(F)ccc2F)C1 (stereo unspecified)	-3.7%
Cc1cccc(Cc2c(C)nc3nc(SCc4ccccc4Cl)nn3c2C)c1	-3.69%
CCOc1ccccc1NC(=O)COc1ccc(S(=O)(=O)N2CCCC2)cc1	19.7%
CCc1ccc(S(=O)(=O)N/N=C\c2ccc([N+](=O)[O-])o2)cc1	49.5% (active)
CN(CC(=O)Nc1ccccc1F)S(=O)(=O)c1ccc2c(c1)c(=O)n(C)c(=O)n2C	-1.52%

SMILES	enhancement
O=C(NCc1cccs1)c1ccc(Br)o1	-3.47%
N#Cc1c(N)nc2c3c(sc(=N)c2c1N)NC(=O)CC3c1ccccc1Cl (stereo unspecified)	2.83%
COc1ccccc1C(=O)NCC(=O)NCCSc1ccc(Br)cc1	0.828%
Cn1c(=O)c2c(SCC(=O)NCC3CCCO3)nc(-c3ccccc3F)nc2n(C)c1=O (stereo unspecified)	-1.86%
Cc1ccc(S(=O)(=O)c2nnn3c2nc(N2CCN(c4ccccc4F)CC2)c2cc(Cl)ccc23)cc1C	15.1%
CCCn1c2ccccc2c2cnn(CC(=O)N(CC)c3cc(C)ccc3C)c(=O)c21	-3.36%
CCOC(=O)c1cc(-c2ccccc2)n(CCC(=O)Nc2ccccc2CC)c1C	14%
CCOc1ccc(NC(=O)COc2ccc(C(=O)N3CCC(C(N)=O)CC3)cc2OC)cc1	1.2%
O=C(Cc1ccccc1)Nc1sc2c(c1C(=O)Nc1ccc(Br)cc1)CCC2	1%
COc1cccc(CC2(CO)CCN(Cc3cnc(-c4cccc(C)c4)nc3)CC2)c1	1.96%
CCn1c(=O)c(=O)n(CC)c2cc(N3CCCCC3)c(NC(=O)c3ccc(Cl)cc3)cc21	4.4%
CCOc1ccc(-c2cc(C)n3nc(C(=O)Nc4ccc(C)c(C)c4)cc3n2)cc1	4.67%
O=C(NC1CCCCCCC1)c1cccs1	-1.69%
COc1ccc(Cl)cc1NC(=O)CN(C)CC(=O)Nc1ccc2c(c1)OCO2	-3.24%
COc1cc(CNCCSc2nnnn2C)ccc1OCc1ccc(Cl)cc1Cl	1.67%
Cc1cccc(C(=O)NCc2nnc(SC(C)C(=O)Nc3nnc(C)s3)n2C)c1 (stereo unspecified)	37.6% (active)
CCOC(=O)Cc1csc(NC(=O)CN(C)S(=O)(=O)c2ccc3c(c2)CCC(=O)N3)n1	32.8% (active)
Cc1ccc(Cn2ncc3c4sc(C)cc4n(C)c3c2=O)c(C)c1	4.39%
